In PubChem BioAssay (NCATS):
Values joined by “and” are separate entries in the source; they are usually repeats but may differ in a detail not shown here. Equal entries are not always repeated. Records with an inconclusive call do not appear. Active and inactive are the calls of the source. Unless noted, the call rests on the fitted dose curve; in most records, active means well fitted curve in the direction sought with a large enough effect; inconclusive means small, poorly fitted or top-dose-only effect, or another doubt; inactive means no such curve, though single readings can be large; an effect the other way counts as inactive or inconclusive.

Experiments:
[1] = molecular target: M-phase phosphoprotein 8 (Homo sapiens) (UniProt Q99549); test: qHTS Validation Assay for Inhibitors for MPP8 Chromodomain Interactions with Methylated Histone Tails (AID 488949); details: AlphaScreen MPP8 binding to H3K9me3 peptide; series mostly up to 57.1 µM; further: nearly all actives have a fitted effect of over 55% in size; further: potency means the concentration at half of the fitted maximal effect
Procedure, shortened: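 Chemiluminescent proximity assay: histidine-tag capture via nickel acceptor beads, biotin peptide via streptavidin donor beads. Protein and peptide each at 50 nM, pH 7.4, with 30 min incubations at room temperature for complex formation, compound exposure and bead binding.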

[2] = molecular target: Chromobox protein homolog 1 (Homo sapiens) (UniProt P83916); test: qHTS Validation Assay for Inhibitors of HP1-beta Chromodomain Interactions with Methylated Histone Tails (AID 488953); details: HP1-beta chromodomain / methylated histone peptide binding assay; series mostly up to 114 µM; further: nearly all actives have a fitted effect of over 50% in size; further: potency means the concentration at half of the fitted maximal effect
Procedure, shortened: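 AlphaScreen proximity signal from streptavidin donor and nickel chelate acceptor beads (final 10 ug/mL) after 30 min dark incubation. Compounds had 30 min at room temperature with preformed complex of 50 nM HP1-beta and 50 nM b-H3(1-18)K9me3 in PBS pH 7.4 with 0.01% Tween-20.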

[3] = molecular target: Methanococcus maripaludis chaperonin (MmCpn) (UniProt Q6LX38); test: High-Throughput Screening for Modulators of Cytosolic Chaperonin Activity: MmCpn Primary Screen (AID 488978); details: Purified MmCpn ATPase activity, ADP HTRF detection, 10 min; series mostly up to 76.9 µM; further: 0% is about no effect
Procedure, shortened: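 HTRF readout (320 nm excitation, 590/665 nm emission) of ADP generated by 50 nM MmCpn hydrolysing 30 uM ATP during 10 min at 37C; compound preincubated 5 min RT.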

[4] = molecular target: Transient receptor potential cation channel subfamily V member 1 (Homo sapiens) (UniProt Q8NER1); test: HTS Assay for Compounds that Act as Enhancers of the Vanilloid Receptor 1 (AID 488979); details: TRPV1-expressing cells, enhancer of channel activity; series mostly up to 41.7 µM; further: 0% is about no effect
Procedure, shortened: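 TRPV1-expressing cells loaded with Fluo-8 calcium dye; compounds added and calcium influx read kinetically for 3 min (agonist phase), then capsaicin at EC20 added and read 2 min more for enhancement. Fluorescence ex 480/em 520 nm.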

[5] = molecular target: Thyrotropin receptor (Homo sapiens) (UniProt P16473); test: qHTS Assay for Antagonists of the Thyroid Stimulating Hormone Receptor (AID 488980); details: TSHR-expressing cells, cAMP antagonist read-out; series mostly up to 57.5 µM; further: 0% is about no effect
Procedure, shortened: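 Inhibition of TSH-stimulated cAMP accumulation was quantified by homogeneous time-resolved FRET in TSHR-transfected HEK293 cells. Agonist: TSH, 4 nM final (EC80).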

[6] = molecular target: D(1A) dopamine receptor (Homo sapiens) (UniProt P21728); test: HTS Assay for Allosteric Agonists of the Human D1 Dopamine Receptor: Primary Screen for Agonists (AID 488981); details: Inducible HEK293 T-REx D1 cells, calcium-flux fluorescence, 180 s kinetic; series mostly up to 41.8 µM; further: potency means the concentration at half of the fitted maximal effect; on activation: 0% is about no effect
Procedure, shortened: (§1)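 Tetracycline-induced HEK293 T-REx cells force-coupled to calcium signalling were incubated overnight at 30 C and dye-loaded at room temperature. Calcium flux over 180 s after compound addition flagged agonists; a further 180 s read after EC20 dopamine flagged potentiators.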

[7] = molecular target: D(1A) dopamine receptor (Homo sapiens) (UniProt P21728); test: HTS Assay for Allosteric Agonists of the Human D1 Dopamine Receptor: Primary Screen for Potentiators (AID 488982); details: HEK293 T-REx D1 inducible cells, calcium flux, kinetic fluorescence; series mostly up to 8.37 µM; further: 0% is about no effect
Procedure, shortened: as §1

[8] = molecular target: D(1A) dopamine receptor (Homo sapiens) (UniProt P21728); test: HTS Assay for Allosteric Agonists of the Human D1 Dopamine Receptor: Primary Screen for Antagonists (AID 488983); details: D1 receptor cell assay, antagonist mode, qHTS titration; series mostly up to 41.8 µM;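 further: calcium flux response to an EC80 dopamine challenge measured with no-wash dye; on the % scale 0 is the no-effect control and ±100 the full control effect; nearly all actives have a fitted effect of over 65% in size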
Procedure, shortened: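 Calcium-flux read-out in inducible HEK293 T-REx cells expressing D1, dye-loaded 30–90 min at room temperature. Kinetic reads: 180 s after compound (agonist phase), then 180 s after an EC80 dopamine challenge.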

[9] = Validation screen for small molecules that induce genotoxicity in human embryonic kidney (HEK293T) cells expressing luciferase-tagged ELG1 (AID 493106); details: luminescence; series mostly up to 46.1 µM; further: 0% is about no effect
Procedure, shortened: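 ELG1-luciferase reporter readout (ONE-Glo, 30 min, room temperature) after 16 hr compound treatment at 37 °C of HEK293T cells at 2,000 per well. Rising luminescence flags genotoxic stress.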

[10] = molecular target: Thyrotropin-releasing hormone receptor (Homo sapiens) (UniProt P34981); test: qHTS for Small Molecule Agonists and Allosteric Enhancers of Human TRH Receptor: Validation Screen for Agonists (AID 493127;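 active means calcium activation more than 3 SD above the typical response in the agonist read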;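 further: intracellular calcium rise by fluo-8 fluorescence before TRH EC20 addition; 0% is about no effect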); details: TRH receptor agonist cell assay; at 2 µM; stronger effect = higher value
Procedure, shortened: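 Compound-evoked intracellular calcium release in fluo-8-loaded TRHR cells, read kinetically on FDSS (Ex 480/Em 530, 1 s/cycle) after 23 nL pintool transfer. Agonist phase preceded 10 nM TRH EC20 addition.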

[11] = qHTS for Inhibitors of Cell Surface uPA Generation: Validation Assay (AID 493164); details: mouse cells, plasminogen activation; series mostly up to 38.3 µM;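 further: RAW 264.7 macrophage cells exposed to compound for 18 h; 0% is about no effect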
Procedure, shortened: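 ATP-Lite luminescence read-out: ATP remains high when uPA activity-dependent LF translocation into the cytoplasm is blocked. RAW 264.7 cells, 18 h compound exposure at 37 C; 7-point titration, 2.45 nM to 38.3 uM final.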

[12] = molecular target: Peptidyl-prolyl cis-trans isomerase NIMA-interacting 1 (Homo sapiens) (UniProt Q13526); test: qHTS Validation Assay to Find Inhibitors of Pin1 (AID 504536; active means well fitted inhibition curve with a large enough effect in the polarisation, with a control signal flat, not every such curve was filed as active; the % refers to the polarisation; further: potency means the concentration at half of the fitted maximal effect); details: Pin1 fluorescence polarization peptide binding assay; series mostly up to 57.5 µM
Procedure, shortened: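 Fluorescence polarization competition: compounds (titration) displace HiFluor-488-labeled Pin1-1b peptide from Pin1 (0.3 uM final) in pH 7.5 HEPES buffer with DTT, 10 min at room temperature; %Activity normalized to no-enzyme wells, curves fitted.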

[13] = molecular target: Phosphoglycerate kinase, glycosomal (Trypanosoma brucei brucei) (UniProt P07378); test: qHTS Validation Assay to Find Inhibitors of Phosphoglycerate Kinase (AID 504547); details: enzymatic PGK inhibition, coupled luminescence read-out; series mostly up to 57.5 µM;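 further: control wells lack PGK and mark full inhibition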
Procedure, shortened: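 In TEA buffer (100mM, pH 7.6) containing 5mM MgCl2 and 0.01% Tween-20, the GAPDH-coupled PGK reaction proceeded for 60 minutes at room temperature before a single luminescence reading using Kinase-Glo Plus.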

[14] = molecular target: phosphoglycerate mutase (Leishmania major) (UniProt Q4Q090); test: qHTS Validation Assay to Find Inhibitors of Phosphoglycerate Mutase (AID 504548); details: biochemical enzyme activity; series mostly up to 57.5 µM; further: on the % scale 0 is the no-effect control and ±100 the full control effect
Procedure, shortened: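 Luminescent end-point read-out via Kinase-GloPlus after a 10-minute development. Reaction: 1.25nM Leishmania major PGAM with substrate and compound, 45 minutes at room temperature in TEA buffer (pH 7.6) with MgCl2 and Tween-20.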

[15] = Inducers of the Endoplasmic Reticulum Stress Response (ERSR) in human glioma: Validation (AID 504836); details: human glioma cells, ER stress response reporter; series mostly up to 38.3 µM; further: 0% is about no effect
Procedure, shortened: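 Stably transfected U87-MG human glioma cells carrying a GRP78-based luminescent sensor were seeded at 1000 cells/well, pin-dosed with compounds and incubated 16 h. Luciferase reagent was then added, and end-point luminescence was read after 10 min at room temperature.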

[16] = molecular target: DNA dC->dU-editing enzyme APOBEC-3G (Homo sapiens) (UniProt Q9HC16); test: qHTS for inhibitors of Vif-A3G interactions: Validation (AID 588379); details: Vif-A3G protein interaction assay; series mostly up to 46.1 µM; further: 0% is about no effect
Procedure, shortened: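 Yellow fluorescence (Ex 488, Em 500-530) of Vif-coexpressing HeLa A3G-eYFP cells, scanned by Acumen cytometer, reports blocked A3G degradation. Cells plated at 700/well overnight at 37 deg C before compound addition, then a further overnight compound incubation at 37 deg C.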

[17] = molecular target: ATPase family AAA domain-containing protein 5 (Homo sapiens) (UniProt Q96QE3); test: Validation screen for small molecules that inhibit ELG1-dependent DNA repair in human embryonic kidney (HEK293T) cells expressing luciferase-tagged ELG1 (AID 493107); details: HEK293T ELG1-luciferase level, luminescence, 5-fluorouridine co-treatment, 16 h; series mostly up to 46.1 µM; further: nearly all actives have a fitted effect of over 70% in size; further: potency means the concentration at half of the fitted maximal effect
Procedure, shortened: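 Luciferase read-out, ONE-Glo, 30 min at room temperature, follows 16 h co-exposure at 37 C of compound and the DNA-damaging agent 5-fluorouridine. Cells: HEK293T with ELG1-luciferase fusion, 2,000 per well, DMSO as vehicle.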

[18] = molecular target: Ubiquitin carboxyl-terminal hydrolase 1 (Homo sapiens) (UniProt O94782); test: Inhibitors of USP1/UAF1: Pilot qHTS (AID 504865); details: purified USP1/UAF1, Ub-rhodamine cleavage fluorescence; series mostly up to 114 µM; further: nearly all actives have a fitted effect of over 35% in size; further: potency means the concentration at half of the fitted maximal effect
Procedure, shortened: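 Enzyme-free wells gave the negative control, while test wells held 1nM USP1/UAF1 preincubated with compound for 15 min at room temperature. Ub-Rho at 150nM final started the reaction, and fluorescence at 480/540 nm was recorded kinetically.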

[19] = molecular target: ATP-dependent 6-phosphofructokinase (Trypanosoma brucei brucei) (UniProt O15648); test: qHTS Assay to Find Inhibitors of T. brucei phosphofructokinase: hit validation (AID 492961);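 further: luminescence reports ADP formed as PFK phosphorylates fructose-6-phosphate with ATP; on the % scale 0 is the no-effect control and ±100 the full control effect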; details: T. brucei PFK, ADP-Glo luminescence; series mostly up to 51.4 µM
Procedure, shortened: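 PFK 1.25 nM, F6P 0.5 mM, ATP 0.1 mM, MgCl2 5 mM, 0.1 M TEA pH 8.0, Tween20 0.01%, BSA 0.1%; 45 min RT. ADP-Glo two-step detection, luminescence. qHTS titration; curve fitting with curve-class categorization.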

[20] = Nrf2 qHTS screen for inhibitors: Validation (AID 493153; active means well fitted inhibition curve with a large enough effect in the main read-out, with a control signal flat, not every such curve was filed as active); details: A549 ARE-Fluc reporter, 18-24 h; Potency: luciferase luminescence; viability change: measured here: cytotoxicity max response; luciferase luminescence, at 46.1 µM (top of the series)
Procedure, shortened: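 Concentration-response on A549 ARE_Fluc reporter cells exposed 18-24 h at 37 C, 5% CO2. Cytotoxicity read first by CellTiter-Fluor fluorescence (Ex 405/Em 525), then Nrf2 inhibition by BugLite luminescence after 15 min.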

Sequence of ATPase family AAA domain-containing protein 5 (Homo sapiens) (Q96QE3 whole entry, looked up, the tested form may be a part): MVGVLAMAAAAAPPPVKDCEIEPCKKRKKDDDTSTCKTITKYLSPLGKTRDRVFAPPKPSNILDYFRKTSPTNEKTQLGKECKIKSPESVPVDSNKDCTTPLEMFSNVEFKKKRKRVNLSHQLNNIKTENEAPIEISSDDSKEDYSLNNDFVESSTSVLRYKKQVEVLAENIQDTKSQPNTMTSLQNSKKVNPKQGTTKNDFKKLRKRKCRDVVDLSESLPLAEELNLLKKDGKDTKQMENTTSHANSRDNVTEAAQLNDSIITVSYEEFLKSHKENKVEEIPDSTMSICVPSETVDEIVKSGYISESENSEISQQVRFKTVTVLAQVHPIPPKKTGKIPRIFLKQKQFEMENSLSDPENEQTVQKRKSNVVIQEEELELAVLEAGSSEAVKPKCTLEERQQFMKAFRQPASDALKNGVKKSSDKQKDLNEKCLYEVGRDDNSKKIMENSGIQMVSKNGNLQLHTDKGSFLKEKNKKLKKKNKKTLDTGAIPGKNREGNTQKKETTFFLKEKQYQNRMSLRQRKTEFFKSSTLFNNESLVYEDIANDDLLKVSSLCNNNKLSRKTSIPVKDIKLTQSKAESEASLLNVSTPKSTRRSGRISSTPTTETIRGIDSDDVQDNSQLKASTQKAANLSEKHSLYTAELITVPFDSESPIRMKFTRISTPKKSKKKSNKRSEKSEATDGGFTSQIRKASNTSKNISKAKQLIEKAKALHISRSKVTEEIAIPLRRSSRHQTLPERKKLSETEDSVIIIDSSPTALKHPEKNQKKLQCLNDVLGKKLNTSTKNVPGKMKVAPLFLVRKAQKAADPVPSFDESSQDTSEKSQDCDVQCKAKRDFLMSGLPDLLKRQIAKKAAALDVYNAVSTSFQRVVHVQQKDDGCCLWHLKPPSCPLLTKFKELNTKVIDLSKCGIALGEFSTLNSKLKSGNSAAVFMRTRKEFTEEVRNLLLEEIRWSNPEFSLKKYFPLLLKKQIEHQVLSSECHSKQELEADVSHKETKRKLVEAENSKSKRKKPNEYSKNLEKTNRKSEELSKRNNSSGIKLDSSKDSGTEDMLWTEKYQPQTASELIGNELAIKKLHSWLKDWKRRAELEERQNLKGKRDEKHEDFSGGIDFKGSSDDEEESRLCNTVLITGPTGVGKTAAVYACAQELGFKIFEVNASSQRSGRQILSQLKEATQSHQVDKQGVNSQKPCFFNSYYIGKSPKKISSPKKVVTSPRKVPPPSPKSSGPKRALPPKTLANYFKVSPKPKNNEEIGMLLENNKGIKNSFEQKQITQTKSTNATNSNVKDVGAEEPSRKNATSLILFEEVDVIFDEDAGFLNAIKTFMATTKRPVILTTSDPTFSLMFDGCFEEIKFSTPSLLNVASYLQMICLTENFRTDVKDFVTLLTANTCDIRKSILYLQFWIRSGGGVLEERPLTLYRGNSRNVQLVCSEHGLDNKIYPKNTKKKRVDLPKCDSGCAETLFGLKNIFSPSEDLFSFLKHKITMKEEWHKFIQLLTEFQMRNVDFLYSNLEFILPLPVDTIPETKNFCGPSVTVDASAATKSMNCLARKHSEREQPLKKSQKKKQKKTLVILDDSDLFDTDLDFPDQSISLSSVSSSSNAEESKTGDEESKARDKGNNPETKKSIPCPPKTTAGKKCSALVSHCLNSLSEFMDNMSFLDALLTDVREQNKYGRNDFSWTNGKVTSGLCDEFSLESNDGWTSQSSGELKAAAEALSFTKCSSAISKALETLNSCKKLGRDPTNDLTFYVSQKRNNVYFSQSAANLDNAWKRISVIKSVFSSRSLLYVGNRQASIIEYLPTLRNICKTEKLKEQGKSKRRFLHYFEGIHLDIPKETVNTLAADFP
Sequence of Thyrotropin-releasing hormone receptor (Homo sapiens) (P34981 whole entry, looked up): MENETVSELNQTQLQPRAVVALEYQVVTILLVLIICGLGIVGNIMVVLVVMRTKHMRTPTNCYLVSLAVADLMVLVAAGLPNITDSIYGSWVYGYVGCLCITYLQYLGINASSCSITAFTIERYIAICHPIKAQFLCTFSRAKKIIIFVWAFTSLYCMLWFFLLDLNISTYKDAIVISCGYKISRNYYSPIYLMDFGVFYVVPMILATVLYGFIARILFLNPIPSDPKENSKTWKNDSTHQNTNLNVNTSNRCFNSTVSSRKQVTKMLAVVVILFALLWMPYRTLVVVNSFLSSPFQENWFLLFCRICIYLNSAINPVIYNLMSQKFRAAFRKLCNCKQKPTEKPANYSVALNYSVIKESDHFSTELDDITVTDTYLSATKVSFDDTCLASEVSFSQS
Sequence of phosphoglycerate mutase (Leishmania major) (Q4Q090 1-553): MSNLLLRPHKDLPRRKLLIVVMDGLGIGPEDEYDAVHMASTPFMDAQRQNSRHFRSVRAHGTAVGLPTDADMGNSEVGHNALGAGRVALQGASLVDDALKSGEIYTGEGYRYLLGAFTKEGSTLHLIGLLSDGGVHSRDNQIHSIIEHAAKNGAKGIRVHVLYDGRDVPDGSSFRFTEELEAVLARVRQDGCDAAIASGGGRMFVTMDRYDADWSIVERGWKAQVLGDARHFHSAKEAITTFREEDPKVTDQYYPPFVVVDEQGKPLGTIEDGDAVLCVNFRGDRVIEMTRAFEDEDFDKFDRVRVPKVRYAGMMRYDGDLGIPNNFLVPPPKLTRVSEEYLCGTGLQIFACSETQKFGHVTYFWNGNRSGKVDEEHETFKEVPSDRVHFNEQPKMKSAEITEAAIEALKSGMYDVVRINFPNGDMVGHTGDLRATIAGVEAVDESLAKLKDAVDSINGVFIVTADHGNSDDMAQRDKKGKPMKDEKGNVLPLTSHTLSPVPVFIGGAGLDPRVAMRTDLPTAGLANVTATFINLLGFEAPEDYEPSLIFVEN
Sequence of Peptidyl-prolyl cis-trans isomerase NIMA-interacting 1 (Homo sapiens) (Q13526 whole entry, looked up): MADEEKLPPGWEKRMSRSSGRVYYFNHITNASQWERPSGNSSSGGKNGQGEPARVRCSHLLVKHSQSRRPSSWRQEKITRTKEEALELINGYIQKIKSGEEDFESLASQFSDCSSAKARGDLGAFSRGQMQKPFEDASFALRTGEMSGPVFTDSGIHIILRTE
Sequence of Phosphoglycerate kinase, glycosomal (Trypanosoma brucei brucei) (P07378 whole entry, looked up): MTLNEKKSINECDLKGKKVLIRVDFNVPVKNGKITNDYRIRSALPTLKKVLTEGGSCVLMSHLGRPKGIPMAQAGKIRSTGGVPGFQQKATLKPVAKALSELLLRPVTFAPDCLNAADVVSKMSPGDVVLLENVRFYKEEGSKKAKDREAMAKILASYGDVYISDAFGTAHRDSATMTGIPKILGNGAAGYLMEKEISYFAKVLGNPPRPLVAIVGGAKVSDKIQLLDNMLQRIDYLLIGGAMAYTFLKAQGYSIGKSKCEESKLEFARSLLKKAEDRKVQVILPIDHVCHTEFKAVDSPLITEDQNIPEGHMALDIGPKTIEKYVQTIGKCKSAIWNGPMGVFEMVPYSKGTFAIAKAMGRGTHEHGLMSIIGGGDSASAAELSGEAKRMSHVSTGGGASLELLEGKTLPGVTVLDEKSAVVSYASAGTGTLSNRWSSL
Sequence of Methanococcus maripaludis chaperonin (MmCpn) (Q6LX38 1-543): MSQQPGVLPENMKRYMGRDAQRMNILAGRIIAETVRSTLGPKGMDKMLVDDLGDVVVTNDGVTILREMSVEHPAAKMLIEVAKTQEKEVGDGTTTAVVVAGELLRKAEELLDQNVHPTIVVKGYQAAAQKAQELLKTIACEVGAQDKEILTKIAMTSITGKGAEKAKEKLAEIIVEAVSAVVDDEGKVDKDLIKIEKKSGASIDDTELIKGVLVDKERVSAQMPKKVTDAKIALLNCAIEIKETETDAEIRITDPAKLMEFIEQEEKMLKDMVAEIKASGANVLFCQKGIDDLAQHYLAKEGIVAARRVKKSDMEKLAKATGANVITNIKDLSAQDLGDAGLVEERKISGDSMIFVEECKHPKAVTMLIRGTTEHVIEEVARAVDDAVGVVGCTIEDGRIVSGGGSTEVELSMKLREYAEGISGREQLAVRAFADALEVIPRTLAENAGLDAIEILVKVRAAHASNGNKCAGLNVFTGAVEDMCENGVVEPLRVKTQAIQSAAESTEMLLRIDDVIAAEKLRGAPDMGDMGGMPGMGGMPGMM
Sequence of M-phase phosphoprotein 8 (Homo sapiens) (Q99549 whole entry, looked up): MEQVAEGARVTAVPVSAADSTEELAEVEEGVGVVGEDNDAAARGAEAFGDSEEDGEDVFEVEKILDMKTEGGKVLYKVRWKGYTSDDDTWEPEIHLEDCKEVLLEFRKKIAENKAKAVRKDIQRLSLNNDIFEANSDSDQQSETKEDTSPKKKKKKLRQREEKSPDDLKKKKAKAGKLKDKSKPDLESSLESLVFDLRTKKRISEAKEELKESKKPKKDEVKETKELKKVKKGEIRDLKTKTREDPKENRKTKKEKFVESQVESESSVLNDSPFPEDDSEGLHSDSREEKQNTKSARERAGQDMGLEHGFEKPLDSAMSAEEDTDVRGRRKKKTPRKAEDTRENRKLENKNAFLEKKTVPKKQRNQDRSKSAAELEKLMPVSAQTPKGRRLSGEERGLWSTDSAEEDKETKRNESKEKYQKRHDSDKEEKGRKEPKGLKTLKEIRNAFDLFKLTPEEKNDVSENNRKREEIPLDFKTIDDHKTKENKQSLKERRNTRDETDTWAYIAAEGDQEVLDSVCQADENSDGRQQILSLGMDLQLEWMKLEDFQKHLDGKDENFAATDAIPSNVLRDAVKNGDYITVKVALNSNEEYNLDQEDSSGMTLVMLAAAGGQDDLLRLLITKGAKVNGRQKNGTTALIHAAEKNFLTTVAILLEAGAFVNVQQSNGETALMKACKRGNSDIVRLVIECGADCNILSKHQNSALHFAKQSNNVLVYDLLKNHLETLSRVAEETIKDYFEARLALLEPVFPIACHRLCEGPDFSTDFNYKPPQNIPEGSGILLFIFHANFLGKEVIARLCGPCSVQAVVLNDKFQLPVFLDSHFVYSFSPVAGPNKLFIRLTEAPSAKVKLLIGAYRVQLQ
Sequence of Chromobox protein homolog 1 (Homo sapiens) (P83916 whole entry, looked up): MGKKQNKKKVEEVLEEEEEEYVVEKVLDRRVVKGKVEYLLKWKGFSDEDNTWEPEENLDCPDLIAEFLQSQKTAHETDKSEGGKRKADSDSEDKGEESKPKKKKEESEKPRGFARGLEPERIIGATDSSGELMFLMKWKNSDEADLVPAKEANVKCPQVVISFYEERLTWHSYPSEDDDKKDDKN

C=C(C)[C@H]1Cc2c(ccc3c2O[C@@H]2COc4cc(OC)c(OC)cc4[C@@H]2C3=O)O1
active: Potency [2] 35.5 µM
inactive: Potency [1] | outcome [3] | outcome [4] | outcome [5] | Potency [6] | Potency [7] | Potency [8] | Potency [9] | activation [10] 1.25% | outcome [11] | Potency [12] | Potency [13] | outcome [14] | outcome [15] | outcome [16]

Cc1cc2c(C(C)C)c(O)c(O)c(C=O)c2c(O)c1-c1c(C)cc2c(C(C)C)c(O)c(O)c(C=O)c2c1O
active: Potency [1] 15 µM | Potency [2] 10 µM | Potency [6] 22.4 µM | Potency [17] 8.2 µM | Potency [12] 9.53 µM | Potency [18] 22.4 µM and 31.6 µM and 10 µM
inactive: outcome [15]

CC(=O)[C@H]1CC[C@H]2[C@@H]3CC[C@H]4C[C@](C)(O)CC[C@]4(C)[C@H]3CC[C@]12C
inactive: Potency [1] | Potency [2] | outcome [3] | Potency [6] | Potency [7] | Potency [8] | outcome [19] | Potency [9] | Potency [17] | outcome [11] | Potency [12] | Potency [13] | outcome [14] | outcome [15] | Potency [18]

CC(C)C(=O)Nc1ccc([N+](=O)[O-])c(C(F)(F)F)c1
inactive: Potency [1] | Potency [2] | Potency [7] | Potency [9] | outcome [15]

Nc1ccncc1
-2.07%: viability change [20]
inactive: Potency [1] | outcome [3] | outcome [4] | outcome [5] | Potency [6] | Potency [7] | Potency [8] | Potency [9] | Potency [17] | activation [10] 1.19% | Potency [20] | outcome [11] | Potency [12] | Potency [13] | outcome [14] | outcome [15] | Potency [18] | outcome [16]

O=c1[nH]c2ccccc2n1CCCN1CCC(n2c(=O)[nH]c3cc(Cl)ccc32)CC1
inactive: Potency [1] | outcome [3] | outcome [4] | outcome [5] | Potency [6] | Potency [7] | outcome [19] | Potency [9] | Potency [20] | outcome [11] | Potency [12] | Potency [13] | outcome [14] | outcome [15] | Potency [18]
active: Potency [17] 16.4 µM
-5.95%: viability change [20]

CC(C)=CCOc1c2occc2cc2ccc(=O)oc12
inactive: Potency [1] | outcome [3] | Potency [6] | Potency [7] | Potency [8] | Potency [9] | Potency [17] | Potency [20] | outcome [11] | Potency [12] | Potency [13] | outcome [14] | outcome [15] | Potency [18]
0.848%: viability change [20]

NCC(O)c1ccc(O)cc1 (stereo not drawn)
0.943%: viability change [20]
inactive: Potency [1] | Potency [2] | outcome [3] | outcome [4] | outcome [5] | Potency [6] | Potency [7] | Potency [8] | Potency [9] | Potency [17] | activation [10] 0.812% | Potency [20] | outcome [11] | Potency [12] | Potency [13] | outcome [14] | outcome [15] | Potency [18]
